Pf growth 96h = P. falciparum growth inhibition at 96 hour, primary screen for plastid delayed-death inhibitors; P. falciparum luciferase reporter growth, 96 h; Potency, µM (highest dose often 28.7 µM), for the others: at the highest dose activity change, negative = inhibition, hits mostly inhibitors; AID 504834; 320,000 compounds, 6.9% hits; further: potency means the concentration at half of the fitted maximal effect; on the % scale 0 is the no-effect control and ±100 the full control effect
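96 h incubation, 37 C, 5% CO2, of luciferase-reporter P. falciparum-infected RBCs (2% hematocrit, 0.05% parasitemia final) with test compounds; endpoint luminescence.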
HCV inhibitor = HCV inhibition. AID 651820. Potency, µM (highest dose often 41.8 µM), for inactives: top-dose activity change, negative = inhibition, actives largely listed as inhibitors. Huh7.5.1 HCVcc-Cre infection, luciferase reporter, 44 h. 340,000 compounds, 3.4% hits; further: potency means the concentration at half of the fitted maximal effect; on the % scale 0 is the no-effect control and ±100 the full control effect
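1,000 cells/well; 4 h culture; + compound; + HCVcc-Cre (~0.5 moi); 44 h; luciferase substrate, RT 15 min; read 15 sec.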
Shiga inhibitor = inhibitors of Shiga toxin in Vero cells; Vero cells, Shiga toxin protein synthesis inhibition reporter; inhibition, % at 38.7 µM; 290,000 compounds, 9.2% hits; AID 2315; in the data active means inhibition mostly above about 28%, no sharp cut-off; inactive means mostly below about 43%; further: 0% is about no effect
Pf growth 48h = inhibits P. falciparum growth in the first generation, 48 h. P. falciparum luciferase growth in erythrocytes, 48 h. Potency, µM (titrated, usually from 28.7 µM), without a hit: at the top dose activity change, negative = inhibition, usual class: inhibitors. AID 504832. 310,000 compounds, 5.9% hits; further: potency means the concentration at half of the fitted maximal effect; on the % scale 0 is the no-effect control and ±100 the full control effect
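Compounds are pin-transferred into medium, infected erythrocytes (2% hematocrit, 0.1% parasitemia final) are added, and plates sit one parasite generation at 37 C in 5% CO2. Detection reagent is then added and luminescence measured.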
CHX counter = affects cycloheximide protein synthesis inhibition readout, counter-screen; cell reporter, cycloheximide protein synthesis inhibition counterscreen; max response, %; 300,000 compounds, 12% hits; in the data active means max response mostly above about 13%, no sharp cut-off; inactive means mostly below about 14%; further: read at 38.3 µM for the half of the compounds with a filed dose; 0% is about no effect
HCMV inh = human cytomegalovirus inhibition; 410,000 compounds, 4.5% hits; activity change, negative = inhibition, % at 57.5 µM; HFF cells, HCMV-luciferase reporter, 72 h; stronger effect = lower value; in the data active means activity change below about -60%; inconclusive means no clear call, values can overlap the other calls; inactive means above about -39%; further: on the % scale 0 is the no-effect control and ±100 the full control effect
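Screen run at 2 compound doses on HFFs infected with reporter HCMV, MOI 1 PFU/cell. Luciferase activity from cell lysates at 72 h post infection gave inhibition relative to buffer-only and Salinomycin wells.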
Active calls of the source: *; i = inactive; ? = inconclusive; · = no result given; [ ] = dose if it differs, or a comment. An excerpt weighted towards active compounds, which were near 21% of everything screened. Unless noted, the call rests on the fitted dose curve; in most records, active means well fitted inhibition curve with a large enough effect; inconclusive means small, poorly fitted or top-dose-only effect, or another doubt; inactive means no such curve, though single readings can be large or run the other way.

SMILES	Pf growth 96h	HCV inhibitor	Shiga inhibitor	Pf growth 48h	CHX counter	HCMV inh
CC1=C(CC(=O)c2ccccc2)C(=O)c2ccccc2C1=O	0.828µM*	?	87.3*	0.738µM*	36.1*	-98.6*
O=C(CCn1c(=O)c2cccn2c2cccnc21)NCc1ccc(F)cc1	·	·	·	·	·	-37.0
CC(C)(C)OC(=O)COc1cc(F)ccc1[N+](=O)[O-]	45.7%	4.0%	·	8.3%	·	-7.1
CN(C)c1ccc(-c2noc(C3CCN(C(=O)Nc4ccc(Cl)cc4)CC3)n2)cc1	?	?	51.6*	?	15.8*	18.3
O=C(N/N=C/c1ccccn1)c1cc(-c2cccc3ccccc23)n[nH]1	9.6%	10.2%	-24.4	27.6%	13.3*	-30.5
CCOc1cc(C(=O)NCC(c2ccc(N(C)C)cc2)N2CCOCC2)cc(OCC)c1OCC (centres undefined)	·	·	·	·	·	-61.7*
Cc1ccccc1Cn1c(=O)n(CCc2ccccc2)c(=O)c2sc3ccccc3c21	·	·	·	·	·	16.9
Fc1ccc(CSc2nnc(-c3ccncc3)o2)cc1	8.4%	6.6%	35.8	13.6%	7.2	13.0
COCCN(CCOC)S(=O)(=O)c1ccc(C(=O)Nc2nc(C)c(C(C)=O)s2)cc1	?	9.4%	-6.0	0.5%	1.3	51.8
CCCc1c(C(=O)N/N=C(\C)c2ccc(CC(C)C)cc2)nnn1-c1nonc1N	·	·	·	·	·	-35.3
CC(C)N(Cc1ccccc1)S(=O)(=O)c1ccc(Cl)nc1	?	-1.4%	·	?	·	-18.6
CCCn1c(=O)n(-c2ccccc2Cl)c(=O)c2sc3ccccc3c21	·	·	·	·	·	-1.6
CCOC(=O)c1sc(NC(=O)c2cc3n(n2)C(C(F)(F)F)CC(c2cccs2)N3)c(C(=O)OCC)c1C (centres undefined)	?	-16.9%	-8.3	?	-2.5	-6.7
O=C(Nc1ccccc1)C1CCCN(C(=O)c2ccc(Cl)cc2)C1 (centres undefined)	8.9%	-9.4%	29.1	23.6%	2.3	-64.6*
COC(=O)c1ccccc1NC(=O)CCc1c(C)nc2c(c(C)nn2-c2ccccc2)c1C	·	·	·	·	·	10.0
CC(Sc1nnc(Cc2ccccc2)o1)C(=O)NC1(C#N)CCCCC1 (centres undefined)	·	-7.2%	·	·	·	0.0
Cc1ccc(C)c(NC(=O)CN2C(=O)NC(C)(c3ccc4c(c3)OCCO4)C2=O)c1 (centres undefined)	-13.7%	10.3%	·	?	·	-7.3
CC(=O)OCc1c(C(F)(F)F)nn(C)c1Oc1ccccc1	17.2%	-1.2%	-3.0	0.4%	-3.7	?
ON=C1c2ccccc2-c2cc(Br)ccc21	·	?	·	·	·	-64.2*
COc1cccc(OC)c1OCCCCN1CCCCC1	13.1µM*	5.1%	-5.6	?	-3.5	28.0
COc1ccc(C(=O)CC(SCC(NC(C)=O)C(=O)O)c2ccc(Cl)cc2)cc1OC (centres undefined)	?	?	30.1	4.0%	-2.1	?
CCCCNC(=O)C1(C)CCN1C(=O)c1ccc2ccccc2n1 (centres undefined)	·	·	·	·	·	62.5
Cc1ccc(O)c(-c2cc(-c3cccc(F)c3)n[nH]2)c1	·	10µM*	59.9	8.28µM*	24.2*	69.0
O/C(=C\c1ccc2ccccc2n1)c1ccc(O)cc1O	i	-28.2%	38.9*	364.7%	32.7*	51.5
Cc1ccc(NC(=O)/C=C/c2ccc(Cl)cc2)c(Br)c1	·	·	·	·	·	-29.8
SMILES	Pf growth 96h	HCV inhibitor	Shiga inhibitor	Pf growth 48h	CHX counter	HCMV inh
COc1ccc(CCC(=O)Nc2sc(C(=O)N(C)C)c(C)c2C#N)cc1	?	10.0%	-4.7	-0.3%	1.8	33.8
Cc1ccc2c(c1)-c1cc(C)nn1C(c1sccc1C)N2 (centres undefined)	·	3.98µM*	12.7	20.7%	3.0	?
Cc1cc(N)n(Cc2cccs2)n1	16.6%	6.7%	3.9	0.0%	-1.8	-6.3
COc1ccc(-c2ocnc2C(=O)NCc2nn(-c3ccccc3)nc2C)cc1	6.2%	2.51µM*	7.0	-5.7%	1.2	?
CN(C(=O)C1CCOC1)c1nnc(-c2ccncc2)s1 (centres undefined)	?	4.6%	-14.5	2.6%	-2.1	16.4
Cc1ccc(Cl)cc1NC(=O)Nn1cnnc1	38.6%	14.8%	-12.3	12.6%	-2.1	22.3
CCOc1ccc(S(=O)(=O)N2CCCCC2)cc1NC(=O)c1ccccc1	·	?	·	·	·	-17.3
CC1(C)Cc2c(sc3c2c(=N)n(Cc2ccco2)c(=O)n3CC(=O)Nc2ccccc2)CO1	8.3%	?	14.4	?	14.2	5.0
COc1ccc(NC(=O)C(C)n2nc(C)c3c(C)n(-c4ccccc4)nc3c2=O)cc1Cl (centres undefined)	·	·	·	·	·	-15.9
Cc1cc(N2CCC(C(=O)Nc3ccccc3Cl)CC2)n2nc(C)c(-c3ccc(Cl)cc3)c2n1	·	·	·	·	·	-1.6
Cc1ccc(NC(=O)CSc2ncc3ccccn23)cc1	160.5%	29.5%	69.6*	156.8%	28.1*	-7.9
Cc1cc(OCC(=O)NCC(c2ccc(F)cc2)N2CCOCC2)ccc1Cl (centres undefined)	9.28µM*	4.4%	·	9.28µM*	·	-2.3
CCO[C@@H]1OC(C(=O)NCc2ccccc2)=C[C@H](c2coc3ccccc3c2=O)[C@H]1CCCO	?	9.3%	10.1	?	-2.3	-4.2
COc1ccc(N2CCN(c3ccc(NC(=O)/C=C\C(=O)O)cc3)CC2)cc1	?	-3.0%	·	3.29µM*	-1.0	-9.9
CC(=O)NCCC1CCN(C(=O)c2cc(COc3ccc(C)nc3)on2)CC1	-12.5%	-21.1%	-5.6	19.2%	-2.3	-34.9
Cc1ccc(CNC(=O)c2cnc(N3CCCCC3)c3ccccc23)cc1	·	·	·	·	·	9.5
CC(C)(C)C(C)(C)CN=CN1c2ccccc2-n2cccc2C1c1cccc(F)c1 (centres undefined)	·	·	·	·	·	-4.6
Cc1ccc(N2CN=C(c3ccccc3)NC2=S)cc1	-2.0%	-11.1%	98.4*	·	63.4*	?
CC1CCCN(C(=O)COC(=O)CNC(=O)c2sc3ccccc3c2Cl)C1 (centres undefined)	?	7.5%	·	22.0%	·	-16.9
C=CCn1c(CCNC(=O)c2ccc(Cl)c(Cl)c2)nnc1SCCOc1ccc(OC)cc1	?	10µM*	37.7	?	-1.2	-5.0
O=C(Nc1ccccc1)c1ccc(-n2cnnn2)cc1	-9.8%	-9.0%	23.2*	43.6%	15.4*	51.1
O=C(N/N=C/c1ccccn1)c1ccc(Cl)c(Cl)c1	?	·	68.9*	14.7µM*	43.9*	17.1
O=C(/C=C/c1ccco1)Nc1ccc(S(=O)(=O)N2CCOCC2)cc1	-3.9%	3.55µM*	5.3	-28.7%	-1.6	-18.3
O=C(O)CCn1c(=O)c2cccn2c2cccnc21	·	·	·	·	·	55.5
CC(C)(C)NC(=O)NC(=O)COC(=O)Cn1cnc2ccccc2c1=O	-3.0%	11.4%	-9.3	11.7µM*	-5.4	24.8
CCCc1nc2ccc([N+](=O)[O-])cc2[nH]1	10.4µM*	11.6%	-7.3	14.3%	10.8	-33.8

Screening data from PubChem.
